Reference: PubChem BioAssay (NCI)
Compounds without any hit were thinned out: in the full panel of roughly 83,000, 20% have a hit.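 Cell lines were cultured in 96-well plates, exposed to a single compound concentration, and assessed for percent growth 48 hours later.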 Unmarked numbers belong to inactive results. Calls of active or inactive are those of the source. Rule for the calls: active = growth percent below 10; inactive = the rest.

Columns and labels:
Assay in all cases: NCI-60 one-dose screen, 48 h (100 = growth as untreated, 0 = no growth, -100 = all killed)
Settings in all cases: 10 µM unless noted
SR leukemia = system: SR leukemia
RPMI-8226 leukemia = system: RPMI-8226 leukemia
OVCAR-8 ovarian = system: OVCAR-8 ovarian
OVCAR-5 ovarian = system: OVCAR-5 ovarian
OVCAR-4 ovarian = system: OVCAR-4 ovarian
SK-OV-3 ovarian = system: SK-OV-3 ovarian
IGROV1 ovarian = system: IGROV1 ovarian
HS 578T breast = system: HS 578T breast
NCI/ADR-RES ovarian = system: NCI/ADR-RES ovarian
T-47D breast = system: T-47D breast
BT-549 breast = system: BT-549 breast
MDA-MB-435 melanoma = system: MDA-MB-435 melanoma
SW-620 colon = system: SW-620 colon
MCF7 breast = system: MCF7 breast
HCT-116 colon = system: HCT-116 colon
HCC-2998 colon = system: HCC-2998 colon
KM12 colon = system: KM12 colon

COc1ccc2cc(-c3ccc(-c4ccc(C(=N)N)s4)s3)ccc2c1
growth (SR leukemia): -14.5% (active)
growth (RPMI-8226 leukemia): -20.9% (active)
growth (OVCAR-8 ovarian): -32.6% (active)
growth (OVCAR-5 ovarian): -33% (active)
growth (OVCAR-4 ovarian): -45.6% (active)
growth (SK-OV-3 ovarian): 97.2%
growth (IGROV1 ovarian): 63%
growth (HS 578T breast): 90.3%
growth (NCI/ADR-RES ovarian): -43% (active)
growth (T-47D breast): -9.45% (active)
growth (BT-549 breast): 98.6%
growth (MDA-MB-435 melanoma): 0.918% (active)
growth (SW-620 colon): -64.3% (active)
growth (MCF7 breast): -60.9% (active)
growth (HCT-116 colon): -29.5% (active)
growth (HCC-2998 colon): -58.1% (active)
growth (KM12 colon): -14.5% (active)

CCOC(=O)c1c2c(n3c1NCC3)-c1ccccc1C2=O
growth (SR leukemia): 100%
growth (RPMI-8226 leukemia): 105%
growth (OVCAR-8 ovarian): 99.4%
growth (OVCAR-5 ovarian): 89.4%
growth (OVCAR-4 ovarian): 99.7%
growth (SK-OV-3 ovarian): 104%
growth (IGROV1 ovarian): 67.3%
growth (NCI/ADR-RES ovarian): 102%
growth (T-47D breast): 97.7%
growth (BT-549 breast): 86.9%
growth (MDA-MB-435 melanoma): 90.8%
growth (SW-620 colon): 91.8%
growth (MCF7 breast): 90.6%
growth (HCT-116 colon): 103%
growth (HCC-2998 colon): 91.4%
growth (KM12 colon): 103%

COc1cc2oc(-c3cccc(NC(=O)c4ccc5c(c4)OCO5)c3)cc(=O)c2c(OC)c1OC
growth (SR leukemia): 11.5%
growth (RPMI-8226 leukemia): -53.7% (active)
growth (OVCAR-8 ovarian): 46.3%
growth (OVCAR-5 ovarian): 93.9%
growth (OVCAR-4 ovarian): 58.1%
growth (SK-OV-3 ovarian): 98.1%
growth (IGROV1 ovarian): 47%
growth (HS 578T breast): 45.2%
growth (NCI/ADR-RES ovarian): 57.6%
growth (T-47D breast): 26.3%
growth (BT-549 breast): 41.4%
growth (MDA-MB-435 melanoma): 53.3%
growth (SW-620 colon): 64%
growth (MCF7 breast): 43.6%
growth (HCT-116 colon): 35.5%
growth (HCC-2998 colon): 53.1%
growth (KM12 colon): 51.3%

C/C(C=O)=C\c1ccc2c(c1)OCO2
growth (SR leukemia): 109%
growth (RPMI-8226 leukemia): 96.7%
growth (OVCAR-8 ovarian): 106%
growth (OVCAR-5 ovarian): 110%
growth (OVCAR-4 ovarian): 109%
growth (SK-OV-3 ovarian): 105%
growth (IGROV1 ovarian): 116%
growth (HS 578T breast): 115%
growth (NCI/ADR-RES ovarian): 107%
growth (T-47D breast): 117%
growth (BT-549 breast): 114%
growth (MDA-MB-435 melanoma): 107%
growth (SW-620 colon): 118%
growth (MCF7 breast): 102%
growth (HCT-116 colon): 108%
growth (HCC-2998 colon): 108%
growth (KM12 colon): 110%

CC(=O)N(Cc1ccccc1)c1nc2ccc(O)c(CN(C)C)c2s1
growth (SR leukemia): 106%
growth (RPMI-8226 leukemia): 95.2%
growth (OVCAR-8 ovarian): 103%
growth (OVCAR-5 ovarian): 100%
growth (OVCAR-4 ovarian): 97.6%
growth (SK-OV-3 ovarian): 104%
growth (IGROV1 ovarian): 93.9%
growth (HS 578T breast): 92.6%
growth (NCI/ADR-RES ovarian): 93.5%
growth (T-47D breast): 85.2%
growth (BT-549 breast): 96.6%
growth (MDA-MB-435 melanoma): 99.7%
growth (SW-620 colon): 94.7%
growth (MCF7 breast): 87.8%
growth (HCT-116 colon): 102%
growth (HCC-2998 colon): 105%
growth (KM12 colon): 102%

CCOC(=O)c1c(C)nc2c(c1N)CC(=O)N2Cc1cc(OC)c(OC)c(OC)c1
growth (SR leukemia): 20.7%
growth (RPMI-8226 leukemia): 40.9%
growth (OVCAR-8 ovarian): 61.9%
growth (OVCAR-5 ovarian): 93%
growth (OVCAR-4 ovarian): 51.3%
growth (SK-OV-3 ovarian): 57.2%
growth (IGROV1 ovarian): 53.1%
growth (HS 578T breast): 65.1%
growth (NCI/ADR-RES ovarian): 17.6%
growth (T-47D breast): 28.7%
growth (BT-549 breast): 48.7%
growth (MDA-MB-435 melanoma): 4.24% (active)
growth (SW-620 colon): 33.4%
growth (MCF7 breast): 26.9%
growth (HCT-116 colon): 20.5%
growth (HCC-2998 colon): 65.6%
growth (KM12 colon): 30.1%

COC(=O)c1nc(-c2ccccc2)oc1S(=O)(=O)N1CCC(C(N)=O)CC1
growth (SR leukemia): -3.16% (active)
growth (RPMI-8226 leukemia): 41.3%
growth (OVCAR-8 ovarian): 83.7%
growth (OVCAR-5 ovarian): 76.7%
growth (OVCAR-4 ovarian): 61.2%
growth (SK-OV-3 ovarian): 101%
growth (IGROV1 ovarian): 51.4%
growth (HS 578T breast): 86.7%
growth (NCI/ADR-RES ovarian): 111%
growth (T-47D breast): 36%
growth (BT-549 breast): 76.2%
growth (MDA-MB-435 melanoma): 59.5%
growth (SW-620 colon): 25.4%
growth (MCF7 breast): 32%
growth (HCT-116 colon): 43.9%
growth (HCC-2998 colon): 104%
growth (KM12 colon): 87.8%

COC(=O)C1=Nc2ccc(F)cc2/C1=C\c1sc(Nc2ccc(O)cc2)nc1O
growth (SR leukemia): 24.2%
growth (RPMI-8226 leukemia): 62%
growth (OVCAR-8 ovarian): 83%
growth (OVCAR-5 ovarian): 98%
growth (OVCAR-4 ovarian): 64.8%
growth (SK-OV-3 ovarian): 102%
growth (IGROV1 ovarian): 68.5%
growth (HS 578T breast): 46.1%
growth (NCI/ADR-RES ovarian): 94.5%
growth (T-47D breast): 62.4%
growth (BT-549 breast): 35%
growth (MDA-MB-435 melanoma): 0.954% (active)
growth (SW-620 colon): 65.9%
growth (MCF7 breast): 22%
growth (HCT-116 colon): 64%
growth (HCC-2998 colon): 79.3%
growth (KM12 colon): 49.5%
